The panel holds about 83,000 compounds, 20% with a hit somewhere; the sample as a whole holds those more often.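 Compound tested at a single concentration for 48 hours in 96-well plates; a percent growth value below 10 was scored as active.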 A number with no mark means an inactive call. Calls of active or inactive are those of the source.

Test systems include HCT-15 colon; HT29 colon; SNB-75 CNS; SNB-19 CNS; U251 CNS; PC-3 prostate; UACC-62 melanoma; LOX IMVI melanoma; SK-MEL-28 melanoma; SK-MEL-5 melanoma.
Experiment in all cases: NCI-60 one-dose screen, 48 h (100 = growth as untreated, 0 = no growth, -100 = all killed)
Holding throughout (details): 10 µM unless noted

In the case of `CC(=O)Nc1ccc2c(c1)Cc1c(F)cccc1-2`, the growth in the experiment on HCT-15 colon is 108%; in the experiment with HT29 colon it was 111%; in the experiment with SNB-75 CNS, 73.7%; in the experiment on SNB-19 CNS it was 107%; in the experiment on U251 CNS, 107%; in the experiment with PC-3 prostate it was 88.4%. Further, the values for the growth in the experiment on UACC-62 melanoma, in the experiment with LOX IMVI melanoma and in the experiment on SK-MEL-28 melanoma were 98.9%, 103% and 117%, respectively.

Regarding `c1ccc([P+](CCCc2n(Cc3ccc4ccccc4c3)c3ccccc3[n+]2Cc2ccc3ccccc3c2)(c2ccccc2)c2ccccc2)cc1`, the growth was 85.5% in the experiment on HCT-15 colon; 23.9% with HT29 colon; 91% with SNB-75 CNS; 38.5% in the experiment with SNB-19 CNS; 46.5% with U251 CNS; 67.5% with PC-3 prostate. In addition, the growth in the experiment with UACC-62 melanoma is 37.8%; with LOX IMVI melanoma it was 13.8%; with SK-MEL-28 melanoma, 37.1%.

Turning to `CCOC(=O)c1sc(-c2ccc(OS(=O)(=O)c3ccc(C(C)(C)C)cc3)c(C=O)c2)nc1C`, the growth in the experiment with HCT-15 colon was 12.5%; with HT29 colon, 19.7%; in the experiment with SNB-75 CNS, 22.9%; with SNB-19 CNS, 29.7%; in the experiment on U251 CNS, 26%; in the experiment with PC-3 prostate, 16.2%. For the same compound, the growth is 46.1% with UACC-62 melanoma, 43.3% with LOX IMVI melanoma and 81.9% with SK-MEL-28 melanoma.

`COc1ccc(/C=C2\COc3ccc(O)cc3C2=O)c(OC)c1`: the growth with HCT-15 colon is 34.4%; in the experiment on HT29 colon it was 38.2%; in the experiment with SNB-75 CNS it was 47.5%; with SNB-19 CNS, 55.3%; in the experiment with U251 CNS, 50.3%; in the experiment with PC-3 prostate, 57.2%. Moreover, the growth with UACC-62 melanoma was 50%; in the experiment on LOX IMVI melanoma it was 45.4%; in the experiment on SK-MEL-28 melanoma, 64%.

In the case of `COc1ccc(OC)c(/C=C2\COc3ccc(O)c(O)c3C2=O)c1`, the growth was 1.18% (active) in the experiment with HCT-15 colon; 33.7% with HT29 colon; 11.7% with SNB-75 CNS; 33.9% in the experiment on SNB-19 CNS; 19% in the experiment with U251 CNS; 26.6% in the experiment with PC-3 prostate. The growth is 28.9% in the experiment on UACC-62 melanoma, -63.1% (active) with LOX IMVI melanoma and 48.7% in the experiment on SK-MEL-28 melanoma.

As for `COc1cccc(/C=C2\COc3ccc(O)cc3C2=O)c1OC`, the growth is 45.4% in the experiment with HCT-15 colon; 19.2% in the experiment with HT29 colon; 86.5% in the experiment on SNB-75 CNS; 67.4% in the experiment with SNB-19 CNS; 54.3% with U251 CNS; 56.2% with PC-3 prostate. The growth in the experiment on UACC-62 melanoma was 71%; in the experiment on LOX IMVI melanoma it was -19.7% (active); with SK-MEL-28 melanoma it was 96.6%.

Turning to `Cc1c(C)c2c(c(C)c1NC(=O)/C=C\C(=O)O)CCC(C)(CCCC(C)CCCC(C)CCCC(C)C)O2` (stereo unspecified), the growth in the experiment with HCT-15 colon was 2.82% (active); in the experiment on HT29 colon, 20.7%; with SNB-75 CNS, 33.2%; in the experiment with SNB-19 CNS, 78.1%; in the experiment on U251 CNS it was 60.2%; in the experiment with PC-3 prostate, 16.6%. The growth in the experiment with SK-MEL-5 melanoma was -97.7% (active); in the experiment on UACC-62 melanoma, 22.8%; in the experiment with SK-MEL-28 melanoma it was -10.6% (active).

For `Cn1cc(-c2ccc3ncc(-c4ccc(CC(=O)Nc5cc(C(C)(C)C)nn5C)cc4)cc3c2)cn1`, the growth in the experiment with HCT-15 colon was 7.79% [30 µM] (active); with HT29 colon it was 36.5% [30 µM]; with SNB-75 CNS, 22% [30 µM]; in the experiment on SNB-19 CNS it was 41.9% [30 µM]; with U251 CNS it was 35% [30 µM]; with PC-3 prostate, 5.27% [30 µM] (active). Moreover, the growth in the experiment on UACC-62 melanoma was -33.9% [30 µM] (active); with LOX IMVI melanoma it was -18.4% [30 µM] (active); with SK-MEL-28 melanoma, 14.5% [30 µM].

Regarding `COc1ccc(/C=C2\COc3ccc(O)c(O)c3C2=O)c(OC)c1`, the growth with HCT-15 colon is 16.8%; in the experiment on HT29 colon, 73.6%; in the experiment with SNB-75 CNS it was 57.7%; in the experiment on SNB-19 CNS it was 76%; in the experiment with U251 CNS, 44.4%; with PC-3 prostate it was 49.6%. Besides, the growth with UACC-62 melanoma is 47.8%; in the experiment on LOX IMVI melanoma, 30.7%; in the experiment with SK-MEL-28 melanoma it was 76.4%.

`Cc1cnc(Nc2ccc(OCCN3CCCC3)cc2)nc1NCc1ccco1`: the growth is 74.6% with HCT-15 colon; 50.7% in the experiment with HT29 colon; 33.3% in the experiment with SNB-75 CNS; 94.4% in the experiment on SNB-19 CNS; 65.8% with U251 CNS; 72% with PC-3 prostate. Further, the growth was 81.7% with SK-MEL-5 melanoma, 86.9% in the experiment on UACC-62 melanoma and 103% with SK-MEL-28 melanoma.

Regarding `COc1ccc(OC)c(/C=C2\COc3ccc(O)cc3C2=O)c1`, the growth in the experiment on HCT-15 colon is 78.5%; with HT29 colon, 45.9%; in the experiment with SNB-75 CNS it was 116%; with SNB-19 CNS, 84.5%; in the experiment with U251 CNS, 84.6%; in the experiment on PC-3 prostate, 95.2%. Further, the growth in the experiment on UACC-62 melanoma was 84.3%; in the experiment with LOX IMVI melanoma, 51.3%; in the experiment on SK-MEL-28 melanoma it was 94.9%.

Take `COc1ccc(/C(C)=C(\c2ccc(Cl)cc2)c2ccc(OCCN3CCCC3)cc2)cc1F`: the growth in the experiment with HCT-15 colon was 1.16% (active); in the experiment with HT29 colon, -10.5% (active); with SNB-75 CNS it was 47.6%; in the experiment with SNB-19 CNS, 42.8%; with U251 CNS it was 19.1%; in the experiment with PC-3 prostate, 30%. The growth in the experiment on UACC-62 melanoma was -30.2% (active); in the experiment with LOX IMVI melanoma it was -88.3% (active); with SK-MEL-28 melanoma, -42.1% (active).

Turning to `CCCCC1COc2cccc3c(SCC(=O)N(C)c4cccc(Cl)c4)cc[n+]1c23` (stereo unspecified), the growth in the experiment on HCT-15 colon was 101%; in the experiment on HT29 colon it was 100%; with SNB-75 CNS it was 137%; in the experiment on SNB-19 CNS it was 98.7%; in the experiment with U251 CNS, 112%; in the experiment on PC-3 prostate, 106%. The growth is 101% in the experiment on UACC-62 melanoma, 102% in the experiment with LOX IMVI melanoma and 106% with SK-MEL-28 melanoma.

As to `CCN(CC)N=Nc1nn(C(=O)Nc2ccc(Cc3ccccc3)cc2)c2ccc(Cl)cc12`, the growth in the experiment with HCT-15 colon is 43.6%; in the experiment on HT29 colon, 61.8%; with SNB-75 CNS, 88.8%; with SNB-19 CNS, 67.2%; with U251 CNS, 93.4%; with PC-3 prostate, 69.6%. For the same compound, the growth in the experiment on SK-MEL-5 melanoma was 56.6%; in the experiment on UACC-62 melanoma, 8.7% (active); in the experiment on SK-MEL-28 melanoma it was 70.8%.

Source of the values: PubChem BioAssay (NCI).
